The values below come from PubChem BioAssay AID2551 (National Center for Advancing Translational Sciences (NCATS), 2010).

Among all 310,000 compounds or so, about 17,000 (5.5%) were called active. Not shown: some 11% with an inconclusive outcome. Only a selection was taken, and actives are over-represented in it overall. Unmarked numbers belong to inactive results. The call rests on the fitted dose curve; in most records, active means well fitted inhibition curve with a large enough effect; inconclusive means small, poorly fitted or top-dose-only effect, or effect the other way; inactive means no such curve, though single readings can be large or run the other way.
On the % scale 0 is the no-effect control and ±100 the full control effect; potency means the concentration at half of the fitted maximal effect.

The target in the assay is Nuclear receptor ROR-gamma (Mus musculus) (UniProt P51450). The experiment in a line: qHTS for inhibitors of ROR gamma transcriptional activity. Further: nearly all actives have a fitted effect of over 60% in size. Particulars: Drosophila S2 Gal4-RORgamma UAS-luciferase reporter, 20 h; series mostly up to 53.6 µM; activity change, negative = inhibition: at the top concentration. The text has this: NIH Molecular Libraries Probe Production Network [MLPCN] NIH Chemical Genomics Center [NCGC] MLPCN Grant: R03 DA026211-01 Assay Provider: Dan Littman, New York University Assay Overview: The retinoic acid-related orphan receptor (ROR) gamma is a transcription factor that has a central role in the differentiation of Th17 cells, a subset of T helper cells that secrete the inflammatory cytokines IL-17, IL-17F, and IL-22. Th17 cells have been implicated in graft versus host disease, autoimmune disease and asthma. ROR gamma is induced in naive T helper cells in the presence of TGF-beta combined with IL-6, IL-21, or IL-23, and thereafter directs the expression of the Th17 lineage cytokines. To study the mechanism of action of ROR gamma, an insect cell-based assay was screened. This Drosophila Schneider cell line was stably transfected with two vectors: a gene expressing a fusion of the Gal4 DNA binding domain and ROR gamma transactivation domain under the control of the metallothionine promoter and a Photinus luciferase reporter regulated by the Gal4 binding site enhancer, UAS. […] Small molecule inhibitors of ROR gamma activity are detected by a decrease in luciferase reporter activity.
Nuclear receptor ROR-gamma (Mus musculus), sequence (P51450 whole entry, looked up, the tested form may be a part): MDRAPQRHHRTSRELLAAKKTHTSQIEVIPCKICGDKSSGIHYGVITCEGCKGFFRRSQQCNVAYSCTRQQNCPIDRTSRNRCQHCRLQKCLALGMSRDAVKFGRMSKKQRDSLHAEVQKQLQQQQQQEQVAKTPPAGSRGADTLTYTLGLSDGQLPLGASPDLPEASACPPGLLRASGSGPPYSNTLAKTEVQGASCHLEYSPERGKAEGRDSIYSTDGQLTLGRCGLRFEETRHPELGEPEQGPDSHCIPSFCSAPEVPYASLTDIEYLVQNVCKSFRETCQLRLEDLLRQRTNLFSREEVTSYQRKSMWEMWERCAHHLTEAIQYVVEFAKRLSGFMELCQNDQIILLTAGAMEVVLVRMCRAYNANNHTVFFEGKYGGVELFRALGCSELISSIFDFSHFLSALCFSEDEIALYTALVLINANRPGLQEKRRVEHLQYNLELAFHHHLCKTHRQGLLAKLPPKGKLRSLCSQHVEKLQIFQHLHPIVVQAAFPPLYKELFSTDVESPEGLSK
Assay Protocol Summary: For screening, 600 cells in 4 uL/well were dispensed into white solid 1536-well plates (Grenier) using a solenoid-based dispenser. Following transfer of 23 nL compound or DMSO vehicle by a pin tool, the plates were incubated 1 hr at ambient temperature, and 1 uL/well copper sulfate (700 uM final concentration) was added. The plates were centrifuged 15 s at 1000 RPM and incubated 20 hr at ambient temperature. After addition of 1.5 uL Photinus luciferase detection reagent, the plates were incubated 10 min at ambient temperature and then read by an ViewLux (Perkin Elmer) to detect luminescence. Keywords: NIH Roadmap, MLPCN, MLI, MLSMR, qHTS, NCGC, qHTS, nuclear hormone receptor, retinoic acid-related orphan receptor, ROR gamma
On to `O=C(CN1CCN(c2ccccc2)CC1)Nc1ccc(F)cc1`, for which the “activity change, negative = inhibition” value is 21.6%.

Regarding `COc1cccc(C2CC(c3cccs3)=NN2C(=O)CSC2=NCCS2)c1OC` (stereo not drawn), the “activity change, negative = inhibition” value is -21.1%.

With `CC1=CC(C)(C)N(C(=O)CSc2nnc(-c3ccccc3)o2)c2ccc(C)cc21`, the “activity change, negative = inhibition” value is 3.05%.

`O=C(CN1CCN(c2ccc(O)cc2)CC1)Nc1ccc(-c2ccccc2)cc1`: the “activity change, negative = inhibition” value is -1.13%.

Regarding `COCCN(CCOC)S(=O)(=O)c1ccc(/C(O)=C(\C#N)c2nc3ccccc3[nH]2)cc1`, the Potency is 12.6 µM (active).

As to `O=S(=O)(ON(c1ccccc1)S(=O)(=O)c1ccccc1)c1ccccc1`, the “activity change, negative = inhibition” value is 26.8%.

`Cc1cc2c(c(=O)n1Cc1ccccc1)C1O[C@](CCCCN3C(=O)c4ccccc4C3=O)(Cc3ccccc31)O2`: the activity change, negative = inhibition was 18.4% [at 10 µM].

As for `Cc1ccc(NC(=O)C(CC(=O)O)C2CCCO2)c(C)c1` (stereo not drawn), the “activity change, negative = inhibition” value was -16.9%.

For `COc1ccccc1CNC(=O)C1CCN(S(=O)(=O)c2ccc3c(c2)CC(C)N3C(=O)C2CC2)CC1` (stereo not drawn), the “activity change, negative = inhibition” value was 14.5%.

For `O=C(Nc1nnc(C2=COCCO2)o1)c1ccc([N+](=O)[O-])s1`, the Potency was 2.82 µM (active).

On to `CCOc1ccc2[nH]c(C(=O)N/N=C/c3cccc(OC)c3OC)cc2c1`, for which the “activity change, negative = inhibition” value is -15.4%.

Regarding `Cc1cc(Cl)ccc1NC(=S)NCCCN1CCCC1=O`, the “activity change, negative = inhibition” value was -42.8%.

On to `Cc1ccc(C2NC(=S)NC3=C2N2CCC3CC2)cc1` (stereo not drawn), for which the Potency was 11.2 µM (active).

Regarding `CSc1cccc(NC(=S)N(C(C)C)C(C)c2ccccn2)c1` (stereo not drawn), the Potency is 22.4 µM (active).

Consider `Clc1ccc(-c2ncc3ccccn23)c(Cl)c1`, for which the “activity change, negative = inhibition” value is -10.1%.

In the case of `C=CCNC(=S)N/N=C/c1ccc(OCc2ccccc2)cc1`, the “activity change, negative = inhibition” value is -11.3%.

`COc1ccc(CN2CC(C(=O)NC3CCCCC3)CC2=O)cc1` (stereo not drawn): the “activity change, negative = inhibition” value is 1.66%.

As for `Cc1ccc(OCC(=O)Nc2ccc(N3CCN(C(=O)c4ccco4)CC3)cc2)c(C)c1`, the “activity change, negative = inhibition” value was 24.1%.

In the case of `CCCC(=O)Nc1cccc(NC(=S)NC(=O)C(C)Oc2ccc(Cl)cc2Cl)c1` (stereo not drawn), the Potency is 6.31 µM (active).

In the case of `O=C(O)CCCCCCCCc1cn(CN2C(=O)c3ccccc3C2=O)nn1`, the “activity change, negative = inhibition” value is -39.7%.

Consider `O=C(Nc1ccc(Cl)cc1)c1cccc(OC(=S)N2CCOCC2)c1`, for which the “activity change, negative = inhibition” value is 25.6%.

Turning to `O=S1(=O)CCOC[C@H](CC2CCCCC2)N1Cc1ccc(F)cc1`, the “activity change, negative = inhibition” value is -20.9%.

As to `Cc1cc(C)n(CC(O)COc2ccc(C(C)(C)C)cc2)n1` (stereo not drawn), the “activity change, negative = inhibition” value was -13.9%.

Consider `COc1ccc(C(=O)NC2CC2)cc1OC1CCN(Cc2ccc(SC)cc2)CC1`, for which the “activity change, negative = inhibition” value was -0.679%.

On to `Oc1ccc(CN2CCN(c3ncccn3)CC2)cc1`, for which the “activity change, negative = inhibition” value was -16.9%.

Take `CC(C)c1ccc(NC(=S)NC2CC3C=CC2C3)cc1` (stereo not drawn): the Potency was 3.55 µM (active).

As for `CN(CC(=O)Nc1c(Cl)cccc1Cl)C(=O)CNC(=O)C1CCCCC1`, the “activity change, negative = inhibition” value is 6.57%.

Turning to `Cc1ccnc(Nc2nc3ccccc3s2)n1`, the “activity change, negative = inhibition” value was -0.115%.

`Cc1c(S(=O)(=O)N2CC(C)CC(C)C2)c(=O)n(C)c(=O)n1C` (stereo not drawn): the “activity change, negative = inhibition” value was -30.5%.

In the case of `Cc1cccc(C)c1NC1=NC(=S)N(c2ccc(N(C)C)cc2)C1(C)C`, the Potency was 14.1 µM (active).

Take `O=C(N/N=C/c1ccc(O)cc1)/C(=C/c1ccc([N+](=O)[O-])cc1)NC(=O)c1ccccc1`: the “activity change, negative = inhibition” value is 4.46%.

As to `CCN(CC)S(=O)(=O)c1ccc(C(=O)N2CCN(C3=NS(=O)(=O)c4ccccc43)CC2)cc1`, the “activity change, negative = inhibition” value is 21.5%.

Consider `CCOc1c(Cl)cc(/C=N/O)cc1OC`, for which the “activity change, negative = inhibition” value was -16.7%.

Regarding `NC(=O)c1ccc(NC(=O)COC(=O)C(Cc2ccccc2)NC(=O)c2ccccc2)cc1` (stereo not drawn), the “activity change, negative = inhibition” value is -24.2%.

As to `COc1cccc(C(C(=O)NC2CCCC2)N(C(=O)c2ccco2)c2cccc(C(C)=O)c2)c1OC` (stereo not drawn), the “activity change, negative = inhibition” value is 27%.

As to `O=C(/C=C/c1ccc2c(c1)OCO2)NCc1cn2cc(Cl)ccc2n1`, the “activity change, negative = inhibition” value is -15.5%.

`COc1cc(NS(=O)(=O)c2ccc(NC(=S)NC(=O)c3ccccc3)cc2)nc(OC)n1`: the “activity change, negative = inhibition” value was 43.1%.

Take `Oc1ccc(Br)cc1C=Nc1ccc2[nH]ncc2c1`: the Potency was 11.2 µM (active).

On to `CCOC(=O)c1c(-c2ccccc2)oc2cc(Br)c(O)c(C=O)c12`, for which the “activity change, negative = inhibition” value was -14.8%.

For the compound `CN(CC(=O)Nc1c(Cl)cccc1Cl)C(=O)c1ccncc1`, the “activity change, negative = inhibition” value was -13.7%.

With `CCOC(=O)C1C(c2ccc(O)cc2)NC(=O)NC1(O)C(F)(F)F` (stereo not drawn), the “activity change, negative = inhibition” value is 1.82%.

In the case of `COc1ccc(CSc2nnnn2-c2ccc(C(=O)O)cc2)cc1`, the “activity change, negative = inhibition” value is 14.9%.

For `CCOC(=O)N1CCN(Cc2nc3cc(NC(C)=O)ccc3n2C)CC1`, the “activity change, negative = inhibition” value was 3.25%.

In the case of `CCC(C)N(C)C1CCN(C(=S)Nc2ccc(OC)cc2)CC1` (stereo not drawn), the “activity change, negative = inhibition” value is -3.42%.

For `Cc1cc(N2CCN(C)CC2)nc2ccc(NC(=S)N3CCOCC3)cc12`, the “activity change, negative = inhibition” value was 20.9%.

On to `COc1ccc(OC)c(C(=O)CSc2nnc(-c3cccs3)o2)c1`, for which the Potency was 7.08 µM (active).

Consider `Cc1nnc(SCC(N)=O)n1CC1CCCO1` (stereo not drawn), for which the “activity change, negative = inhibition” value is 0.52%.

Regarding `CCC1Sc2ccc(S(=O)(=O)CCC(=O)NCc3cccs3)cc2NC1=O` (stereo not drawn), the “activity change, negative = inhibition” value is 20.9%.

Take `CCCC[C@]12Cc3cc(OC)c(OC)cc3C(O1)C1=C(CC3(CCCCC3)OC1=O)O2`: the activity change, negative = inhibition was 3.02% [at 10 µM].

Regarding `O=C1CCCCN1CCCC(=O)N1CCCC(Nc2ccc(F)cc2)C1` (stereo not drawn), the “activity change, negative = inhibition” value was -0.309%.

For the compound `O=C(COc1ccccc1)NCCc1nc2ccccc2[nH]1`, the “activity change, negative = inhibition” value is 1.23%.

As for `Cc1nnsc1C(=O)N/N=C/c1cccc(C(F)(F)F)c1`, the “activity change, negative = inhibition” value was 22.6%.

On to `O=C(NCC(=O)N(c1ccccc1)C(C(=O)NCC1CCCO1)c1ccccc1)c1cccs1` (stereo not drawn), for which the “activity change, negative = inhibition” value is -4.7%.
